This passage reports Potency results from PubChem BioAssay (NCATS).

Records with an inconclusive call do not appear. A call without a number means that no potency is given here. Calls of active or inactive are those of the source. The call rests on the fitted dose curve; in most records, active means well fitted inhibition curve with a large enough effect; inconclusive means small, poorly fitted or top-dose-only effect; inactive means no such curve, though single readings can be large or run the other way.

The target of the experiment is Retinaldehyde dehydrogenase 3 (Homo sapiens) (UniProt P47895). The experiment can be described thus: qHTS for Inhibitors of the Aldehyde Dehydrogenase Family (ALDH1A3) Validation screen (AID 2061312). Further: nearly all actives have a fitted effect of over 45% in size. The conditions noted are these: ALDH1A3 enzyme inhibition qHTS validation, fluorescence; series mostly up to 84.7 µM. (In general: qHTS replaces the single test concentration by a dilution series.)
As to `CCCc1c(OCCCOc2ccc(OCC(=O)O)cc2)ccc(C(C)=O)c1O`, the Potency result is “inactive”.

As to `COc1ccc2[nH]cc(CCNC(C)=O)c2c1`, the Potency result is “inactive”.

Turning to `CCC(C)N(C)C(=O)c1cc2ccccc2c(-c2ccccc2Cl)n1` (stereo unspecified), the Potency entry is “inactive”.

As to `O=c1c(O)c(-c2ccc(O)cc2O)oc2cc(O)cc(O)c12`, the Potency entry is “inactive”.

Take `CC(C)NCC(O)c1ccc(NS(C)(=O)=O)cc1` (stereo unspecified): the Potency result is “inactive”.

In the case of `COc1ccc(C2CNC(=O)C2)cc1OC1CCCC1` (stereo unspecified), the Potency result was “inactive”.

In the case of `O=C1CCC(N2C(=O)c3ccccc3C2=O)C(=O)N1` (stereo unspecified), the Potency result was “inactive”.

Take `Nc1ncnc2c1ncn2[C@@H]1O[C@H](CO)[C@@H](O)[C@H]1O`: the Potency entry is “inactive”.

Consider `O=c1[nH]cc(F)c(=O)[nH]1`, for which the Potency entry was “inactive”.

As for `Cc1cccc(-c2[nH]ncc2-c2ccc3ncccc3n2)n1`, the Potency entry is “inactive”.

Consider `CCn1cc(C(=O)O)c(=O)c2cc(F)c(N3CCNC(C)C3)c(F)c21` (stereo unspecified), for which the Potency entry was “inactive”.

For the compound `CNC[C@H](O)c1ccc(O)c(O)c1`, the Potency entry was “inactive”.

For `Nc1nc2c(ncn2COC(CO)CO)c(=O)[nH]1`, the Potency result was “inactive”.

Consider `NCCCCCC(=O)O`, for which the Potency result is “inactive”.

In the case of `CC(C)NCC(O)COc1ccc(CCOCC2CC2)cc1` (stereo unspecified), the Potency result is “inactive”.

With `O=C(O)C1CCCN(CCC=C(c2ccccc2)c2ccccc2)C1` (stereo unspecified), the Potency result is “inactive”.

On to `NS(=O)(=O)c1cc2c(cc1Cl)NC=NS2(=O)=O`, for which the Potency entry is “inactive”.

As to `CCN(CC)CCNC(=O)c1c(C)[nH]c(/C=C2\C(=O)Nc3ccc(F)cc32)c1C`, the Potency result is “inactive”.

On to `CN(C)C(=O)C(CCN1CCC(O)(c2ccc(Cl)cc2)CC1)(c1ccccc1)c1ccccc1`, for which the Potency entry was “inactive”.

As for `CCOC(=O)C(C)(C)Oc1ccc(Cl)cc1`, the Potency entry is “inactive”.

`COc1cccc(-c2cc(=O)c3ccccc3o2)c1N`: the Potency result is “inactive”.
